From PubChem BioAssay

test: small-molecule microarray binders of probe aLefty2, primary screen, biochemical, biotinylated probe, 635/667 nm fluorescence (AID 1094); conditions: higher = more signal;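 further: score merges spot fluorescence near 667 nm with spot signal-to-noise ratio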

Point of comparison: `COCCOC(=O)N1C(=O)[C@@]2(c3cc(C#CC4=CCCCC4)ccc31)[C@H](C(=O)NC[C@H](O)c1ccccc1)[C@H]1C(=O)O[C@H](c3ccccc3)[C@H](c3ccccc3)N1[C@@H]2c1ccccc1OCCO`, composite z-score 0.306. Against it:
- CO[C@@H]1COC(=O)CC=C[C@@H](C)[C@H](OC)COC(=O)CC=C[C@H]1C — lower, -0.38
- O=C1O[C@H](c2ccccc2)[C@H](c2ccccc2)N2[C@H]1[C@@H](C(=O)Nc1nc3ccccc3s1)[C@]1(C(=O)Nc3ccc(C#CC4(O)CCCCCC4)cc31)[C@H]2c1ccc(O)cc1 — lower, 0.11
- O=C1O[C@@H](c2ccccc2)[C@@H](c2ccccc2)N2[C@@H](c3ccccc3OCCO)[C@]3(C(=O)Nc4ccc(C#CC5=CCCCC5)cc43)[C@@H](C(=O)O)[C@H]12 — lower, 0.0748
- O=C1O[C@@H](c2ccccc2)[C@@H](c2ccccc2)N2[C@@H](c3ccc(O)cc3)[C@]3(C(=O)Nc4ccccc43)[C@@H](C(=O)N3CCN(c4ncccn4)CC3)[C@H]12 — lower, -0.12
- C[N+](C)(C)CCCCNC(=O)[C@@H]1C[C@@H]2C(=O)N3CCC[C@H]3C(=O)N2[C@@H]1c1cccc(OCCO)c1 — lower, -0.123
- C=CC[C@@]1(C(=O)N2CCOCC2)N=C(c2ccc(OCCCO)cc2)O[C@@H]1c1ccccc1 — lower, 0.0634
- CCC#CCN(Cc1ccccc1Br)[C@H](/C=C/c1ccccc1)[C@@H](O)Cc1ccccc1 — lower, 0.136
- O=C(NCc1ccccc1)c1ccc(Br)cc1[N+](=O)[O-] — lower, 0.109
- CC(C)N1CC=CC23O[C@@H]4/C=C\CCCOC(=O)C4[C@H]2C(=O)N(CCCCCO)[C@@H]3C1=O (stereo partly specified) — lower, -0.208
- O=C1OCC=C[C@H]2OC34C=CCN(Cc5ccccc5)C(=O)[C@H]3N(CCO)C(=O)[C@@H]4[C@@H]12 (stereo partly specified) — lower, -0.232
- O=C1O[C@H](c2ccccc2)[C@H](c2ccccc2)N2[C@H]1[C@@H](C(=O)NC[C@H](O)c1ccccc1)[C@]1(C(=O)Nc3ccc(C#CC4=CCCCC4)cc31)[C@H]2c1ccc(OCCO)cc1 — lower, -0.104
- COc1ccc(-c2ccccc2[C@@H]2N[C@H](C(=O)O)CC[C@H]2C)cc1 — lower, -0.05
- CCOC(=O)C[C@H]1[C@H](OC(=O)c2cc3ccccc3oc2=O)[C@@H](NC(=O)C2CCCCC2)c2cc(OCCCO)ccc2N1C(=O)c1ccc2ccccc2n1 — lower, -0.124
- NC(=O)NCC#Cc1ccc2c(c1)[C@]1(C(=O)N2)[C@H](C(=O)N2CCCCCCC2)[C@H]2C(=O)O[C@H](c3ccccc3)[C@H](c3ccccc3)N2[C@@H]1c1ccccc1OCCO — higher, 1.65
- Cc1ccc(N2C(=O)c3ccccc3[C@@H](C(=O)NCc3ccccc3)[C@@H]2c2ccc(CO)cc2)nc1 — the same, 0.306
- COC(=O)C(CC#Cc1ccc2c(c1)[C@]1(C(=O)N2)[C@H](C(=O)N2CCCCCCC2)[C@H]2C(=O)O[C@H](c3ccccc3)[C@H](c3ccccc3)N2[C@@H]1c1ccc(O)cc1)C(=O)OC — lower, -0.294
- COc1ccc([Si](C)(C)[C@@H]2[C@@H](CCO)O[C@]3(C(=O)N(Cc4ccc(NC(=O)[C@H](C)O)cc4)c4ccccc43)[C@H]2C)cc1 — lower, 0.12
- C=CCNC(=O)[C@@H]1[C@H]2C(=O)O[C@H](c3ccccc3)[C@H](c3ccccc3)N2[C@H](c2ccc(OCCO)cc2)[C@@]12C(=O)N(C(=O)OCCOC)c1ccc(C#CC3(O)CCCCCC3)cc12 — higher, 0.505
- CC1CC/C=C\[C@H]2OC34C=CCN(Cn5nnc6ccccc65)C(=O)[C@H]3N(C(C)CO)C(=O)[C@@H]4C2C(=O)O1 (stereo partly specified) — lower, -0.144
- COc1ccc([Si](C)(C)[C@H]2[C@H](CC(=O)N(CCO)Cc3ccccc3)O[C@@]3(C(=O)N(C)c4ccccc43)[C@@H]2C)cc1 — lower, -0.186
- CO[C@H]1COC(=O)[C@H](CCSC)NC(=O)CC=C[C@@H](C)COC(=O)[C@@H](OCc2ccccc2)C=C[C@@H]1C — lower, -0.222
- C=CCOC(=O)[C@@H]1[C@H]2C(=O)O[C@H](c3ccccc3)[C@H](c3ccccc3)N2[C@H](c2ccc(OCCOC(=O)[C@H]3C[C@H]4C(=O)N[C@@H](CCCCNC(C)=O)C(=O)N4[C@H]3c3ccc(O)cc3)cc2)[C@@]12C(=O)Nc1ccc(I)cc12 — lower, -0.0974
- O=[N+]([O-])c1ccc(C[n+]2ccc3ccc(O)cc3c2)o1 — lower, -0.155
- CCOC(=O)C1=CC[C@@H](c2ccc(-c3ccc(OCc4ccccc4)cc3)c(OC)c2)N(S(=O)(=O)c2ccc(C)cc2)[C@H]1c1ccccc1 — lower, 0.158
- COC(=O)[C@@]1(Cc2ccc(OC)cc2)[C@H]2c3cc(C(=O)N(C)C)n(Cc4ccc(C)c(F)c4F)c3C[C@H]2CN1C(=O)c1ccccc1 — lower, 0.146
- CCCC=C(CCC)[C@@H](NS(=O)(=O)c1ccc(-c2ccccc2)cc1)c1ccc(C(=O)OC)cc1 — lower, -0.119
- CCOC(=O)[C@H]1C/C=C/C[C@H](C(=O)OCC)C(=O)O[C@H]2[C@@H](OC)O[C@H](CO)[C@@H](OC(=O)Nc3ccc(Br)cc3)[C@@H]2OC1=O — higher, 0.45
- C=C[C@H](OC)[C@@H](OC(=O)Nc1ccc(SC)cc1)c1ccc(O)c(F)c1 — lower, -0.0174
- COCCOC(=O)N1C(=O)[C@@]2(c3cc(C#CCNC(N)=O)ccc31)[C@H](c1ccc(OCCO)cc1)N1[C@H](c3ccccc3)[C@H](c3ccccc3)OC(=O)[C@H]1[C@@H]2C(=O)N1CCCCCCC1 — higher, 1.09
- CN(C)c1ccc(C(O)C2C=CC3C(=O)NC(=O)C3N2Nc2ccc(Cl)cc2Cl)cc1 (stereo unspecified) — higher, 0.31
- COCCOC(=O)N1C(=O)[C@@]2(c3cc(C#CCC(C(=O)OC)C(=O)OC)ccc31)[C@H](C(=O)N1CCN(c3ncccn3)CC1)[C@H]1C(=O)O[C@H](c3ccccc3)[C@H](c3ccccc3)N1[C@@H]2c1ccc(O)cc1 — lower, -0.0288
- COCCOC(=O)N1C(=O)[C@@]2(c3ccccc31)[C@H](C(=O)N1CCc3cc(OC)c(OC)cc3C1)[C@H]1C(=O)O[C@H](c3ccccc3)[C@H](c3ccccc3)N1[C@@H]2c1ccccc1OCCO — lower, 0.0261
- CC(C)=C1C(=O)C(c2ccccc2)=C2CN3C(=O)N(CCc4ccccc4)C(=O)[C@]3(Cc3ccccc3)[C@H]21 — lower, 0.213
- CO[C@H]1COC(=O)CC=C[C@H](C)COC(=O)[C@@H](OCc2ccccc2)C=C[C@@H]1C — lower, -0.368
- [N-]=[N+]=NCc1ccccc1C[C@@]1(C(=O)N2CCOCC2)N=C(c2ccc(OCCCO)cc2)O[C@@H]1c1ccccc1N=[N+]=[N-] — higher, 0.557
